Laboratory results as given in PubChem BioAssay AID1159580 (chemical genetic matrix, 2015).
Values joined by “and” are separate entries in the source; they are usually repeats but may differ in a detail not shown here. Equal entries are not always repeated. Out of some 5,500 compounds screened, about 2,000 (36%) were called active. Roughly 18% stayed inconclusive and do not appear here. Some of the results follow. Values without a mark were called inactive. Rule as the data show it: active = normalized growth mostly below about 0.91 (no sharp cut-off); inconclusive = no clear call, values can overlap the other calls; inactive = mostly above about 0.92.

Test: chemical genetic growth profiling, strain panel (AID 1159580);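 also: tested at 20 µM; growth read once vehicle control cultures reached saturation at 30 °C; 1 = growth at the plate median or of vehicle wells; lower values mean less growth of the strain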
Details: S. cerevisiae deletion strains, growth OD
[1] = locus YDR150W, strain NUM1, hits give low values
[2] = locus YNL153C, strain GIM3, hits give low values
[3] = locus YPL241C, strain CIN2, hits give low values
[4] = locus YAL013W, strain DEP1, hits give low values
[5] = locus YBR229C, strain ROT2, hits give low values
[6] = locus YDL101C, strain DUN1, hits give low values
[7] = locus YEL061C, strain CIN8, hits give low values
[8] = locus YGR078C, strain PAC10, hits give low values
[9] = locus YGR229C, strain SMI1, hits give low values
[10] = locus YHR030C, strain SLT2, hits give low values
[11] = locus YHR087W, strain rtc3, hits give low values
[12] = locus YJL187C, strain SWE1, hits give low values
[13] = locus YJR043C, strain POL32, hits give low values
[14] = locus YJR075W, strain HOC1, hits give low values
[15] = locus YLR039C, strain RIC1, hits give low values
[16] = locus YLR058C, strain SHM2 (second series), hits give low values
[17] = locus YLR085C, strain ARP6, hits give low values
[18] = locus YLR262C, strain YPT6, hits give low values
[19] = locus YML094W, strain GIM5, hits give low values
[20] = locus YMR219W, strain ESC1, hits give low values
[21] = locus YMR263W, strain SAP30, hits give low values
[22] = locus YNL298W, strain CLA4 (second series), hits give low values
[23] = locus YNL322C, strain KRE1, hits give low values
[24] = locus YNR030W, strain Alg12, hits give low values
[25] = locus YPL055C, strain LGE1, hits give low values
[26] = locus YPR135W, strain CTF4, hits give low values

Cc1ccc([N+](=O)[O-])cc1S(=O)(=O)N(C)C
normalized growth (locus YAL040C, strain CLN3, hits give low values): 0.984 | normalized growth (locus YCL061C, strain MRC1 (second series), hits give low values): 1 | normalized growth [1]: 1.03 | normalized growth (locus YDR363W, strain ESC2, hits give low values): 0.972 | normalized growth (locus YER002W, strain NOP16, hits give low values): 1 | normalized growth [2]: 0.846 | normalized growth (locus YNL175C, strain NOP13, hits give low values): 0.996 | normalized growth (locus YNL197C, strain WHI3, hits give low values): 0.926 | normalized growth (locus YNL224C, strain SQS1, hits give low values): 0.979 | normalized growth (locus YOR083W, strain WHI5 (second series), hits give low values): 0.955 | normalized growth [3]: 0.998

O=[N+]([O-])c1ccc2c(c1)NC(c1ccc([N+](=O)[O-])s1)O2 (centres undefined)
normalized growth [4]: 0.0563 (active) | normalized growth [5]: 0.0525 (active) | normalized growth (locus YCL061C, strain MRC1, hits give low values): 0.0508 (active) | normalized growth [6]: 0.0673 (active) | normalized growth (locus YDL134C, strain PPH21, hits give low values): 0.0453 (active) | normalized growth [1]: 0.0493 (active) | normalized growth [7]: 0.049 (active) | normalized growth (locus YGR052W, strain FMP48, hits give low values): 0.104 (active) | normalized growth [8]: 0.0481 (active) | normalized growth [9]: 0.0516 (active) | normalized growth [10]: 0.0641 (active) and 0.114 (active) | normalized growth (locus YHR079C, strain IRE1, hits give low values): 0.11 (active) | normalized growth (locus YHR082C, strain KSP1, hits give low values): 0.106 (active) | normalized growth [11]: 0.0539 (active) | normalized growth (locus YJL095W, strain BCK1, hits give low values): 0.1 (active) | normalized growth [12]: 0.0478 (active) | normalized growth [13]: 0.0509 (active) | normalized growth (locus YJR066W, strain TOR1, hits give low values): 0.1 (active) | normalized growth [14]: 0.0918 (active) | normalized growth (locus YKL171W, strain NNK1, hits give low values): 0.387 (active) | normalized growth (locus YKL203C, strain TOR2, hits give low values): 0.0984 (active) | normalized growth [15]: 0.0606 (active) | normalized growth [16]: 0.0478 (active) | normalized growth [17]: 0.0638 (active) | normalized growth (locus YLR113W, strain HOG1, hits give low values): 0.187 (active) | normalized growth [18]: 0.0626 (active) | normalized growth [19]: 0.0601 (active) | normalized growth [20]: 0.0484 (active) | normalized growth [21]: 0.0575 (active) | normalized growth [2]: 0.0476 (active) | normalized growth (locus YNL183C, strain NPR1, hits give low values): 0.108 (active) | normalized growth (locus YNL207W, strain RIO2, hits give low values): 0.107 (active) | normalized growth [22]: 0.0735 (active) | normalized growth [23]: 0.0534 (active) | normalized growth [24]: 0.063 (active) | normalized growth (locus YOR119C, strain RIO1, hits give low values): 0.0996 (active) | normalized growth (locus YOR231W, strain MKK1, hits give low values): 0.101 (active) | normalized growth [25]: 0.0657 (active) | normalized growth [3]: 0.0629 (active) | normalized growth (locus YPL256C, strain CLN2, hits give low values): 0.17 (active) | normalized growth [26]: 0.149 (active)

CN1c2ccccc2C(=O)NC1c1ccc([N+](=O)[O-])s1 (centres undefined)
normalized growth [4]: 1 | normalized growth [5]: 0.988 | normalized growth [6]: 1.02 | normalized growth [1]: 1 | normalized growth [7]: 0.967 | normalized growth [8]: 1.02 | normalized growth [9]: 0.989 | normalized growth [10]: 1 | normalized growth [11]: 0.991 | normalized growth [12]: 0.996 | normalized growth [13]: 1.01 | normalized growth [14]: 1.02 | normalized growth [15]: 1.02 | normalized growth [16]: 0.995 | normalized growth [17]: 1.03 | normalized growth [18]: 1.05 | normalized growth [19]: 0.989 | normalized growth [20]: 0.995 | normalized growth [21]: 1 | normalized growth (locus YMR307W, strain GAS1, hits give low values): 1.01 | normalized growth [2]: 1.02 | normalized growth [22]: 1.01 | normalized growth [23]: 0.995 | normalized growth [24]: 0.988 | normalized growth [25]: 0.971 | normalized growth [3]: 1 | normalized growth [26]: 1.05
